Sampled rows, rich in hits. Any-hit rate of the full collection: about 11%.
FLuc inh: Firefly luciferase inhibition profiling of diverse chemical library using quantitative high-throughput screening. 2.5% of 76,000 active. purified P. pyralis luciferase, luminescence, biochemical. Luciferin 4-monooxygenase (Photinus pyralis), P08659. AID 1347043, 2019. Potency, µM (highest dose often 115 µM), most hits filed as inhibitors; note: nearly all actives have a fitted effect of over 65% in size
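Purified P. pyralis luciferase (10nM final) in 50mM Tris acetate pH 7.5, 10mM Mg acetate, 0.01% Tween-20, 0.05% BSA with 10uM D-luciferin and 10uM ATP. Compounds titrated qHTS. Luminescence imaged on CCD.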
HEK cytotox: Cytotoxic Profiling in HEK 293 Cell Line of Diverse Libraries Using Quantitative High-Throughput Screening; HEK 293 viability, ATP luminescence (CellTiter-Glo), 48-72 h; Potency, µM (doses to about 115 µM), inactives show at the top dose activity change, negative = cytotoxicity, actives largely listed as inhibitors; 6.6% of 94,000 active; note: nearly all actives have a fitted effect of over 60% in size
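Pintool-delivered compounds were incubated with HEK 293 cells (250 cells/well) at 37 degree Celsius for 48 or 72 hr. ATP-dependent luminescence (CellTiter-Glo) then reported remaining viable cells.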
hNpr1 antagonist: Natriuretic polypeptide receptor (hNpr1) antagonism - Primary qHTS. Atrial natriuretic peptide receptor 1 (Homo sapiens), P16066. HEK293 hNpr1 GloSensor cGMP, ANP-stimulated luminescence. Potency, µM (series often up to 46.3 µM), without a hit: at the top dose activity change, negative = inhibition, actives largely listed as inhibitors. 1.6% of 76,000 active; calls by dose curve; note: nearly all actives have a fitted effect of over 60% in size
Target sequence (P16066 whole entry, looked up): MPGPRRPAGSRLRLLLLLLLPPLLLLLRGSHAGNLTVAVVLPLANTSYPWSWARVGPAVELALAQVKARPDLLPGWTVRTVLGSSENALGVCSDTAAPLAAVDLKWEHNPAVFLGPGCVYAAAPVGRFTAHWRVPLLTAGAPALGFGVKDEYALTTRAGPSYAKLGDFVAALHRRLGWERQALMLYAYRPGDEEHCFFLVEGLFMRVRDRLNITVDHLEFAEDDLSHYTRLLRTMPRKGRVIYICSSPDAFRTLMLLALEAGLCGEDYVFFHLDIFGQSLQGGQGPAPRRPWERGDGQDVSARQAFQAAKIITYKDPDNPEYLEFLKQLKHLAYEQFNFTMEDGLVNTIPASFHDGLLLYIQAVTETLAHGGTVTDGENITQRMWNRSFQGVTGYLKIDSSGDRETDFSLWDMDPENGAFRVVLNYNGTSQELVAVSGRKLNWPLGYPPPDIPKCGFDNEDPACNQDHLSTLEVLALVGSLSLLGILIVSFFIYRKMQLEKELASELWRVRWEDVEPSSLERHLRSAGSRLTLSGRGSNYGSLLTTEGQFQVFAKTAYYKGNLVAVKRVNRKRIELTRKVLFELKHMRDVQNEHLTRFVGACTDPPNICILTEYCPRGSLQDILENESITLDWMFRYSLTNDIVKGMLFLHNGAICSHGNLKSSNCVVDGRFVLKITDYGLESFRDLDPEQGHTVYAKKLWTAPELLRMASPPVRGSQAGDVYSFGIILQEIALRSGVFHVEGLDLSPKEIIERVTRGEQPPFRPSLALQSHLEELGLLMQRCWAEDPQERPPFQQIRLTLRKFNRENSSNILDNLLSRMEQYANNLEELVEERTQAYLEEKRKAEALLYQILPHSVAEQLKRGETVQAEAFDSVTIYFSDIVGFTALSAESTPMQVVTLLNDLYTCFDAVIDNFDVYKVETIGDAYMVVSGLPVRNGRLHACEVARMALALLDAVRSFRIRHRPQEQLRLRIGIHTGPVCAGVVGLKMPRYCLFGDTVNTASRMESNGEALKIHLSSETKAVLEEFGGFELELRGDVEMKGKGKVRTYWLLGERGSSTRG
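HEK293 cells stably expressing human Npr1 and cGMP GloSensor pGS-40F, loaded 2 h with 2% GloSensor reagent, given compound 30 min at room temperature. Luminescence read before and 20 min after 0.1 nM hNppA.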
NIH3T3 tox: Cytotoxic Profiling in NIH 3T3 Cell Line of Diverse Libraries Using Quantitative High-Throughput Screening; NIH 3T3 viability, CellTiter-Glo ATP luminescence, 48-72 h; Potency, µM (series often up to 96.7 µM), inactives show at the highest dose activity change, negative = cytotoxicity, actives largely listed as inhibitors; 4.3% of 94,000 active; note: nearly all actives have a fitted effect of over 55% in size
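ATP-dependent luminescence (CellTiter-Glo) served as the viability signal for NIH 3T3 cells treated with compound for 48 or 72 hr at 37 °C.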
Numbers without * were called inactive; i = inactive; ? = inconclusive; . = no result shown; [ ] = dose if it differs, or a comment. Unless noted, calls come from the whole dose curve; as a rule, active = well fitted curve in the direction sought with a large enough effect; inconclusive = small, poorly fitted or top-dose-only effect, or another doubt; inactive = no such curve, though single readings can be large; an effect the other way counts as inactive or inconclusive. % is set by controls: 0 for no effect and ±100 for the full control effect; potency is the fitted concentration of half-maximal effect.

SMILES	FLuc inh	HEK cytotox	hNpr1 antagonist	NIH3T3 tox
O=c1n(CCN2CCC(N[S+](=O)([O-])c3cccs3)C2)nc2n1CCCC2 (stereo unspecified)	.	-5%	.	-5%
CC(C)(Oc1nn(Cc2cccc(Cl)c2)c2ccccc12)C(=O)N1CCCC1	i	?	-16%[70.6 µM]	50µM*
CCCN1CC2(CCN(C)CC2)CC1C(=O)N(C)Cc1nnc(C)o1 (stereo unspecified)	i	-26%	0%	2%
C=CCNC(=O)N[C@H]1CO[C@H]2[C@@H]1OC[C@@H]2Nc1nccc(-c2ccc(OC)cc2)n1	i	89µM*	-2%[70.6 µM]	?
CCNC(=O)N1CC(Oc2ccc(-c3nc(C)no3)cc2)C1	i	?	-18%	-25%
O=C(NCCCc1ccccc1)C1CCN(c2ccnc3ccnn23)CC1	.	40µM*	.	?
Cc1ccc(CN2CC(N(C3CCOCC3)S(C)(=O)=O)C2)cc1	.	-1%	.	-5%
CCn1nccc1C(=O)NCc1cc(C)cc2c(C)c(-c3ccccc3)[nH]c12	16µM*	28µM*	?	40µM*
Cc1ccccc1C(=O)N1CCCC2(C1)Nc1cccnc1NC2=NC1CCCC1 (stereo unspecified)	i	3%	-2%	i
O=C(NCCCc1ccccc1)C1CCN(Cc2ccccc2-c2ccccc2F)CC1	.	22µM*	.	?
COc1cccc(CN2CC[C@H](c3nc4ccccc4s3)C2)c1	25µM*	100µM*	-30%[70.6 µM]	?
O=C1COc2ccc(OCc3ccccc3)nc2CN1Cc1ccccc1F	i	?	?	100µM*
COc1ccc(CN2CCn3c(nn(-c4ccc(OC)cc4)c3=O)C2)cc1	.	-5%	.	-15%
COc1ccc(OCC2CN(CC(C)C)[S+](=O)([O-])c3cnccc3O2)cc1 (stereo unspecified)	.	?	.	-38%[46.1 µM]
O=C(CC1CCOCC1)NCc1ccc(OC(F)(F)F)cc1	i	?	0%	-7%
CC(C)c1noc(C2Cc3ccccc3N2C(=O)Nc2ccc3c(c2)OCCO3)n1 (stereo unspecified)	16µM*	?	-14%	?
COCCNC(=O)C1CCCCN1Cc1ccc(-c2cccs2)cc1 (stereo unspecified)	.	40µM*	.	?
CCc1ccc(C2CC(C(=O)NC(C)c3ccccc3)CN(C(=O)c3ccoc3)C2)cc1 (stereo unspecified)	i	?	-16%	32µM*
CCOC(=O)c1cccc(NC(=O)c2cnc(-c3ccc(C)cc3)nc2-c2ccncc2)c1	i	?	-15%	-16%
CCC(=O)N1CCc2c(C(=O)NCc3ccccc3F)cccc21	i	-5%	-3%	?
Cc1ccccc1N1CCN(C(=O)[C@@]23CCCC[C@H]2N(CCC(C)C)C(=O)CC3)CC1	i	?	-17%	?
Cc1ccc(C(=O)N2CCC(C(=O)N3CCC4(CC3)CC(=O)Nc3ccccc3O4)CC2)cc1	.	?	.	-8%
O=c1[nH]c(C2CCCN(CC3CCCC3)C2)nc2ccc(F)cc12 (stereo unspecified)	i	32µM*	0%	40µM*
COc1ccc(Nc2ccnc(N3CCC(C(=O)N4CCOCC4)CC3)n2)cc1	.	-30%	.	-25%
CC(C)(Oc1nn(CCOc2ccccc2)c2ccccc12)C(=O)Nc1cccnc1	i	?	-21%[70.6 µM]	?
SMILES	FLuc inh	HEK cytotox	hNpr1 antagonist	NIH3T3 tox
CCOC(=O)[C@H]1C[C@]2(CCCCNC2=O)N(C(C)=O)[C@H]1c1ccccc1	.	-34%	.	?
CC(=O)N1CCC(N2C(=O)c3c(c(C)nn3-c3ccccc3)C2C(C)C)CC1 (stereo unspecified)	.	-20%	.	?
C#CCNC(=O)[C@@H]1CCCN1c1nccc(Nc2ccccc2Cl)n1	.	?	.	-22%
COc1ccc(C(=O)N2CCC3(CC2)C(OC)CN3c2cccc(F)c2)cc1F (stereo unspecified)	i	?	1%	?
O=C(Cc1ccccc1F)NC1CCN(c2cc(-c3cccs3)[nH]n2)C1 (stereo unspecified)	i	16µM*	-18%	?
N#Cc1cccc(C(=O)N2CCC(Cc3nc(C4CC4)n[nH]3)C2)c1 (stereo unspecified)	.	-15%	.	-10%
CCc1cccc2c(C(CC(=O)NCCC(C)C)c3cccc(OC)c3OC)c[nH]c12 (stereo unspecified)	i	45µM*	-1%	?
Cc1nn(-c2ccccc2)c2c1C(C1CC1)N(C1CCN(Cc3ccccc3Cl)CC1)C2=O (stereo unspecified)	.	i	.	3%
CCOC(=O)C1(Cc2ccccc2)CCCN(C(=O)c2ccccc2SC)C1 (stereo unspecified)	?	45µM*	-9%	?
COc1ccc(S(=O)(=O)N2CCc3c(C(=O)NCCN(C)C)cccc32)cc1	?	?	-17%	?
COc1ccc(-c2onc(C)c2C(=O)NCCc2ccc(F)cc2)cc1	i	?	-7%	-22%
Cc1ccc(C(=O)N(C)C2CCc3ccccc32)cc1 (stereo unspecified)	?	100µM*	-4%[70.6 µM]	?
COc1ccc(-c2c(C(=O)Nc3cccc(Cl)c3)nc3sccn23)cc1	.	63µM*	.	?
COc1ccccc1-n1c(=O)c(C(=O)N2CCN(C(=O)c3ccc(C(F)(F)F)cc3)CC2)nc2cccnc21	.	5%	.	-6%
CC(C)(C)c1cc(C[C@H]2CNCC[C@H]2CC(=O)N2CCC(Cc3ccccc3)CC2)no1	i	22µM*	3%	28µM*
O=C1CO[C@H]2CCN(Cc3cccc(OC(F)(F)F)c3)CC[C@@H]2N1Cc1ccccc1	i	50µM*	-2%	?
Cc1ccc(-c2noc([C@@H]3C[C@@H](O)CN3Cc3ccc(S(C)(=O)=O)cc3)n2)cc1F	71µM*	?	2%[70.6 µM]	?
CCc1cccc2c(C(CC(=O)N3CCCCC3)c3cccc(C)c3)c[nH]c12 (stereo unspecified)	i	?	-6%	-30%
O=C(NCC1CN(C(=O)Cc2ccc(OC(F)(F)F)cc2)CC12CN(c1ccccc1)C2)Nc1ccccc1 (stereo unspecified)	i	?	-8%	28µM*
Cc1nn2c(c1-c1ccccc1OCc1ccccc1)N(C(=O)C(C)C)CCC2	i	32µM*	-1%[70.6 µM]	89µM*
Cc1noc2c(NC3CCN(C)CC3)cc(-c3ccccc3)nc12	i	100µM*	1%[70.6 µM]	?

Source: PubChem BioAssay
